Measurements as given in PubChem BioAssay AID1159580 (chemical genetic matrix, 2015).
In all, about 5,500 compounds went through this assay and about 2,000 (36%) were called active. Not shown: some 18% with an inconclusive outcome. Cut-off read from the data, not from the text of the source: active = normalized growth mostly below about 0.91 (no sharp cut-off); inconclusive = no clear call, values can overlap the other calls; inactive = mostly above about 0.92. The list shows a part of the results.

Assay: chemical genetic growth profiling, strain panel (AID 1159580);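 note: tested at 20 µM; growth read once vehicle control cultures reached saturation at 30 °C; 1 = growth at the plate median or of vehicle wells; lower values mean less growth of the strain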
Details: growth OD

Measured: normalized growth

O=C1C=CC2=C3c4cc(O)c(O)cc4C[C@@]3(O)COC2=C1
inactive: S. cerevisiae deletion strains, locus YJR066W, strain TOR1, stronger effect = lower value 0.935 | S. cerevisiae deletion strains, locus YKL009W, strain mrt4, stronger effect = lower value 1.01 | S. cerevisiae deletion strains, locus YKL068W, stronger effect = lower value 1.01 | S. cerevisiae deletion strains, locus YKL085W, strain MDH1 (second series), stronger effect = lower value 1.01 | S. cerevisiae deletion strains, locus YKL085W, strain MDH1, stronger effect = lower value 1.01 | S. cerevisiae deletion strains, locus YKL160W, strain elf1, stronger effect = lower value 0.953 | S. cerevisiae deletion strains, locus YKR001C, strain vps1, stronger effect = lower value 1.02 | S. cerevisiae deletion strains, locus YKR026C, strain gcn3, stronger effect = lower value 0.983 | S. cerevisiae deletion strains, locus YKR091W, strain srl3, stronger effect = lower value 0.97 | S. cerevisiae deletion strains, locus YLL001W, strain dnm1, stronger effect = lower value 0.976 | S. cerevisiae deletion strains, locus YLL026W, stronger effect = lower value 0.986 | S. cerevisiae deletion strains, locus YLL041C, strain sdh2, stronger effect = lower value 0.976 | S. cerevisiae deletion strains, locus YLR027C, strain aat2, stronger effect = lower value 0.979 | S. cerevisiae deletion strains, locus YLR039C, strain RIC1, stronger effect = lower value 1.07 | S. cerevisiae deletion strains, locus YLR058C, strain SHM2, stronger effect = lower value 0.997 | S. cerevisiae deletion strains, locus YLR102C, strain apc9, stronger effect = lower value 0.992 | S. cerevisiae deletion strains, locus YLR113W, strain HOG1, stronger effect = lower value 1.08 | S. cerevisiae deletion strains, locus YLR221C, strain rsa3, stronger effect = lower value 0.991 | S. cerevisiae deletion strains, locus YLR258W, strain gsy2, stronger effect = lower value 0.971 | S. cerevisiae deletion strains, locus YLR262C, strain YPT6 (second series), stronger effect = lower value 0.976 | S. cerevisiae deletion strains, locus YLR262C, strain YPT6, stronger effect = lower value 1.08 | S. cerevisiae deletion strains, locus YLR268W, strain sec22, stronger effect = lower value 1.03 | S. cerevisiae deletion strains, locus YLR320W, strain mms22, stronger effect = lower value 0.995 | S. cerevisiae deletion strains, locus YLR342W, strain FKS1, stronger effect = lower value 0.985 | S. cerevisiae deletion strains, locus YLR357W, strain rsc2, stronger effect = lower value 0.912 | S. cerevisiae deletion strains, locus YLR370C, strain arc18, stronger effect = lower value 0.987 | S. cerevisiae deletion strains, locus YLR371W, strain rom2, stronger effect = lower value 0.989 | S. cerevisiae deletion strains, locus YLR384C, strain iki3, stronger effect = lower value 0.971 | S. cerevisiae deletion strains, locus YLR418C, strain cdc73, stronger effect = lower value 0.991 | S. cerevisiae deletion strains, locus YML016C, strain PPZ1, stronger effect = lower value 0.996 | S. cerevisiae deletion strains, locus YML032C, strain rad52, stronger effect = lower value 1.02 | S. cerevisiae deletion strains, locus YML120C, strain ndi1, stronger effect = lower value 0.983 | S. cerevisiae deletion strains, locus YML124C, strain tub3, stronger effect = lower value 1 | S. cerevisiae deletion strains, locus YMR058W, strain fet3, stronger effect = lower value 0.941 | S. cerevisiae deletion strains, locus YMR078C, strain ctf18, stronger effect = lower value 0.996 | S. cerevisiae deletion strains, locus YMR125W, strain sto1, stronger effect = lower value 0.954 | S. cerevisiae deletion strains, locus YMR129W, stronger effect = lower value 1 | S. cerevisiae deletion strains, locus YMR205C, strain PFK2, stronger effect = lower value 0.98 | S. cerevisiae deletion strains, locus YMR223W, strain ubp8, stronger effect = lower value 0.975 | S. cerevisiae deletion strains, locus YMR231W, strain pep5, stronger effect = lower value 0.957 | S. cerevisiae deletion strains, locus YMR307W, strain GAS1, stronger effect = lower value 0.991 | S. cerevisiae deletion strains, locus YNL067W, strain RPL9B, stronger effect = lower value 0.994 | S. cerevisiae deletion strains, locus YNL071W, strain lat1, stronger effect = lower value 0.982 | S. cerevisiae deletion strains, locus YNL128W, strain TEP1, stronger effect = lower value 0.998 | S. cerevisiae deletion strains, locus YNL153C, strain GIM3, stronger effect = lower value 0.963 | S. cerevisiae deletion strains, locus YNL183C, strain NPR1, stronger effect = lower value 0.971 | S. cerevisiae deletion strains, locus YNL209W, strain ssb2, stronger effect = lower value 0.987 | S. cerevisiae deletion strains, locus YNL233W, strain BNI4, stronger effect = lower value 0.992 | S. cerevisiae deletion strains, locus YNL248C, strain rpa49, stronger effect = lower value 0.969 | S. cerevisiae deletion strains, locus YNL250W, strain rad50, stronger effect = lower value 0.954 | S. cerevisiae deletion strains, locus YNL271C, strain bni1, stronger effect = lower value 0.982 | S. cerevisiae deletion strains, locus YNL298W, strain CLA4, stronger effect = lower value 0.996 | S. cerevisiae deletion strains, locus YNL307C, strain MCK1, stronger effect = lower value 1 | S. cerevisiae deletion strains, locus YNL322C, strain KRE1 (second series), stronger effect = lower value 0.971 | S. cerevisiae deletion strains, locus YNL322C, strain KRE1, stronger effect = lower value 1.01 | S. cerevisiae deletion strains, locus YNR049C, strain mso1, stronger effect = lower value 0.977 | S. cerevisiae deletion strains, locus YNR052C, strain pop2, stronger effect = lower value 0.967 | S. cerevisiae deletion strains, locus YOL012C, strain htz1 0.978 | S. cerevisiae deletion strains, locus YOL147C, strain pex11, stronger effect = lower value 0.998 | S. cerevisiae deletion strains, locus YOR001W, strain rrp6, stronger effect = lower value 0.968 | S. cerevisiae deletion strains, locus YOR061W, strain CKA2, stronger effect = lower value 1.01 | S. cerevisiae deletion strains, locus YOR069W, strain VPS5, stronger effect = lower value 0.993 | S. cerevisiae deletion strains, locus YOR070C, strain gyp1, stronger effect = lower value 0.967 | S. cerevisiae deletion strains, locus YOR080W, strain dia2, stronger effect = lower value 0.979 | S. cerevisiae deletion strains, locus YOR083W, strain WHI5, stronger effect = lower value 0.959 | S. cerevisiae deletion strains, locus YOR106W, strain vam3, stronger effect = lower value 0.931 | S. cerevisiae deletion strains, locus YOR136W, strain idh2, stronger effect = lower value 0.998 | S. cerevisiae deletion strains, locus YOR144C, strain elg1, stronger effect = lower value 1.01 | S. cerevisiae deletion strains, locus YOR184W, strain ser1, stronger effect = lower value 1.08 | S. cerevisiae deletion strains, locus YOR231W, strain MKK1, stronger effect = lower value 1.02 | S. cerevisiae deletion strains, locus YOR265W, strain rbl2, stronger effect = lower value 0.986 | S. cerevisiae deletion strains, locus YOR270C, strain vph1, stronger effect = lower value 1.01 | S. cerevisiae deletion strains, locus YOR290C, strain snf2, stronger effect = lower value 0.946 | S. cerevisiae deletion strains, locus YOR316C, strain cot1, stronger effect = lower value 1 | S. cerevisiae deletion strains, locus YPL051W, strain arl3, stronger effect = lower value 0.968 | S. cerevisiae deletion strains, locus YPL055C, strain LGE1, stronger effect = lower value 1.04 | S. cerevisiae deletion strains, locus YPL078C, strain atp4, stronger effect = lower value 0.992 | S. cerevisiae deletion strains, locus YPL106C, strain sse1, stronger effect = lower value 0.944 | S. cerevisiae deletion strains, locus YPL240C, strain hsp82, stronger effect = lower value 0.99 | S. cerevisiae deletion strains, locus YPL241C, strain CIN2, stronger effect = lower value 1.01 | S. cerevisiae deletion strains, locus YPL256C, strain CLN2, stronger effect = lower value 1 | S. cerevisiae deletion strains, locus YPR119W, strain clb2, stronger effect = lower value 0.996 | S. cerevisiae deletion strains, locus YPR141C, strain kar3, stronger effect = lower value 0.993 | S. cerevisiae deletion strains, locus YPR163C, strain tif3, stronger effect = lower value 1 | S. cerevisiae deletion strains, locus YPR167C, strain met16, stronger effect = lower value 0.978 | S. cerevisiae deletion strains, strain wtn01, stronger effect = lower value 1.03 | S. cerevisiae strains, strain wild type, stronger effect = lower value 1.03
